Mean cell size and cell count data for 22 molecules are collected here from the supplement of paper PMC4709259.

Assay [1] concerns Jurkat. Put plainly: mean cell size (FSC-A) relative to DMSO control (fraction of control); higher = larger cells. The following applies: 48 h. A digest of the protocol: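 Jurkat cells at 600 cells/µl were incubated for 1 h and then treated for 48h with the Enzo Screen-Well FDA Approved Drug Library v2.0 at 25µM, with DMSO at 0.9% (v/v) final. Compounds that reduced counts below 20% of controls were retested in 10-fold dilutions down to 25nM. Cell count and mean cell size, taken as forward scatter area, were measured by flow cytometry relative to solvent-only controls. Each plate carried 6-12 controls, and values are means of 3 biological replicates.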

For assay [2], the system named is Jurkat. Put plainly: cell count relative to DMSO control (fraction of control); higher = more cells (less growth inhibition). The conditions noted are these: 48 h.

Where a name gives a salt, the structure may show the parent alone. ± gives the standard deviation.

`Nc1nc(/C(=C/CC(=O)O)C(=O)N[C@@H]2C(=O)N3C(C(=O)O)=CCS[C@H]23)cs1` [Ceftibuten] (concentration: 25 µM) showed a mean cell size in the assay on Jurkat [1] of 0.925 ± 0.016. In the assay on Jurkat [2], the cell count was found to be 1.11 ± 0.031.

Take `CC(C(=O)O)c1ccc(-c2ccccc2)c(F)c1` (centres undefined) [Flurbiprofen] (concentration: 25 µM): the mean cell size in the assay on Jurkat [1] is 0.974 ± 0.032. The cell count with Jurkat [2] stood at 0.881 ± 0.083.

The molecule `CC(=O)O[C@]1(C(C)=O)CC[C@H]2[C@@H]3C=C(C)C4=CC(=O)CC[C@]4(C)[C@H]3CC[C@@]21C` [Megestrol Acetate] (concentration: 25 µM) yielded a mean cell size with Jurkat [1] of 0.9825 ± 0.0053. This molecule also gave a cell count in the assay with Jurkat [2] of 0.704 ± 0.059.

In the assay with Jurkat [1], `CCCN[C@H]1CCc2nc(N)sc2C1` [Pramipexole Dihydrochloride Monohydrate] (concentration: 25 µM) returned a mean cell size of 1 ± 0.037. The molecule further returned a cell count in the assay with Jurkat [2] of 0.631 ± 0.011.

As for `C=CC[C@@H]1/C=C(\C)C[C@H](C)C[C@H](OC)[C@H]2O[C@@](O)(C(=O)C(=O)N3CCCC[C@H]3C(=O)O[C@H](/C(C)=C/[C@@H]3CC[C@@H](O)[C@H](OC)C3)[C@H](C)[C@@H](O)CC1=O)[C@H](C)C[C@@H]2OC` [Tacrolimus (Fk506)] (concentration: 25 µM), in the assay with Jurkat [1], the mean cell size is 0.83 ± 0.065. Also, the cell count with Jurkat [2] came to 0.408 ± 0.045.

Regarding `NC[C@H]1O[C@H](O[C@H]2[C@H](O)[C@@H](O[C@H]3O[C@H](CO)[C@@H](O)[C@H](N)[C@H]3O)[C@H](N)C[C@@H]2N)[C@H](O)[C@@H](O)[C@@H]1O` [Kanamycin Sulfate] (concentration: 25 µM), the mean cell size in the assay with Jurkat [1] is 0.919 ± 0.013. Moreover, in the assay on Jurkat [2], the cell count was determined as 1.06 ± 0.08.

Take `c1ccc2c(c1)CCCC2C1=NCCN1` (centres undefined) [Tetrahydrozoline·HCl] (concentration: 25 µM): in the assay with Jurkat [1], the mean cell size was found to be 0.9443 ± 0.007. For the same molecule, the cell count in the assay on Jurkat [2] stood at 1.16 ± 0.094.

In turn, `CN[C@H]1CC[C@@H](c2ccc(Cl)c(Cl)c2)c2ccccc21` [Sertraline·HCl] (concentration: 2.5 µM) gave a mean cell size with Jurkat [1] of 1.008 ± 0.0063. Besides, the cell count in the assay on Jurkat [2] is 0.853 ± 0.12.

Consider `CN[C@@H]1[C@H](O)[C@H](NC)[C@H]2O[C@@]3(O)C(=O)C[C@@H](C)O[C@H]3O[C@@H]2[C@H]1O` [Spectinomycin·HCl Pentahydrate] (concentration: 25 µM), for which the mean cell size in the assay on Jurkat [1] was found to be 1.05 ± 0.014. The cell count in the assay with Jurkat [2] is 0.941 ± 0.16.

Take `CC(=O)NC[C@H]1CN(c2ccc(N3CCOCC3)c(F)c2)C(=O)O1` [Linezolid] (concentration: 25 µM): the mean cell size in the assay on Jurkat [1] is 0.942 ± 0.018. The cell count in the assay with Jurkat [2] came out at 0.718 ± 0.084.

Regarding `CC(CN(C)C)CN1c2ccccc2CCc2ccccc21` (centres undefined) [Trimipramine Maleate] (concentration: 25 µM), the mean cell size in the assay on Jurkat [1] amounted to 1.02 ± 0.022. In the assay with Jurkat [2], this molecule displayed a cell count of 0.834 ± 0.056.

In the assay with Jurkat [1], `O=C(O)CCc1nc(-c2ccccc2)c(-c2ccccc2)o1` [Oxaprozin] (concentration: 2.5 µM) yielded a mean cell size of 0.966 ± 0.014. This molecule also had a cell count with Jurkat [2] of 1.03 ± 0.013.

The molecule `C/C(=C\C(=O)OCCCCCCCCC(=O)O)C[C@@H]1OC[C@H](C[C@@H]2O[C@H]2[C@@H](C)[C@H](C)O)[C@@H](O)[C@H]1O` [Mupirocin] (concentration: 25 µM) yielded a mean cell size with Jurkat [1] of 0.928 ± 0.065. The molecule further yielded a cell count in the assay with Jurkat [2] of 0.525 ± 0.18.

In the assay with Jurkat [1], `CCN(CC)CCOC(=O)C1(C2CCCCC2)CCCCC1` [Dicyclomine·HCl] (concentration: 25 µM) came in with a mean cell size of 0.9222 ± 0.0091. Also, the cell count with Jurkat [2] stood at 0.922 ± 0.054.

The molecule `CCOC(=O)C1=C[C@@H](OC(CC)CC)[C@H](NC(C)=O)[C@@H](N)C1` [Oseltamivir Phosphate] (concentration: 25 µM) showed a mean cell size with Jurkat [1] of 0.932 ± 0.023. In addition, the cell count in the assay with Jurkat [2] was determined as 0.939 ± 0.075.

Regarding `CCCc1nc(C(C)(C)O)c(C(=O)O)n1Cc1ccc(-c2ccccc2-c2nnn[nH]2)cc1` [Olmesartan] (concentration: 25 µM), in the assay with Jurkat [1], the mean cell size amounted to 0.97 ± 0.034. The cell count with Jurkat [2] is 1.16 ± 0.1.

Take `CC(O)(P(=O)(O)O)P(=O)(O)O` [Etidronate Disodium] (concentration: 25 µM): the mean cell size in the assay with Jurkat [1] worked out at 1 ± 0.052. The molecule further gave a cell count in the assay with Jurkat [2] of 0.595 ± 0.17.

`Cc1cn(-c2cc(NC(=O)c3ccc(C)c(Nc4nccc(-c5cccnc5)n4)c3)cc(C(F)(F)F)c2)cn1` [Nilotinib] (concentration: 25 µM) registered a mean cell size in the assay on Jurkat [1] of 0.979 ± 0.037. The same molecule registered a cell count in the assay on Jurkat [2] of 0.762 ± 0.086.

The molecule `COC(=O)C1=C(C)NC(C)=C(C(=O)OCC(C)C)C1c1ccccc1[N+](=O)[O-]` (centres undefined) [Nisoldipine] (concentration: 25 µM) showed a mean cell size in the assay on Jurkat [1] of 1.09 ± 0.047. The cell count with Jurkat [2] is 0.342 ± 0.015.

In the case of `Cc1nc(Nc2ncc(C(=O)Nc3c(C)cccc3Cl)s2)cc(N2CCN(CCO)CC2)n1` [Dasatinib] (concentration: 2.5 µM), the mean cell size with Jurkat [1] was determined as 0.8161 ± 0.0028. The molecule further showed a cell count with Jurkat [2] of 1.03 ± 0.063.

On to `O=C1CCc2ccc(OCCCCN3CCN(c4cccc(Cl)c4Cl)CC3)cc2N1` [Aripiprazole] (concentration: 25 µM), for which the mean cell size in the assay with Jurkat [1] came out at 1.02 ± 0.037. For the same molecule, the cell count with Jurkat [2] is 0.89 ± 0.092.

In the assay with Jurkat [1], `COCCCC/C(=N\OCCN)c1ccc(C(F)(F)F)cc1` [Fluvoxamine Maleate] (concentration: 25 µM) yielded a mean cell size of 0.973 ± 0.046. The cell count with Jurkat [2] came out at 0.866 ± 0.083.
